The values that follow come from PubChem BioAssay AID1851 (National Center for Advancing Translational Sciences (NCATS), 2009).

The whole screen tested about 16,000 compounds, of which about 5,100 (32%) were called active. Another 25% or so got no clear call; they are omitted. Calls come from the whole dose curve; as a rule, active = well fitted curve in the direction sought with a large enough effect; inconclusive = small, poorly fitted or top-dose-only effect, or effect the other way; inactive = no such curve, though single readings can be large or run the other way. This is one part of the list. Some compounds were tested as several samples or in several runs, with calls that do not always agree.
% is set by controls: 0 for no effect and ±100 for the full control effect.

Sequence of Cytochrome P450 3A4 (Homo sapiens) (P08684 whole entry, looked up): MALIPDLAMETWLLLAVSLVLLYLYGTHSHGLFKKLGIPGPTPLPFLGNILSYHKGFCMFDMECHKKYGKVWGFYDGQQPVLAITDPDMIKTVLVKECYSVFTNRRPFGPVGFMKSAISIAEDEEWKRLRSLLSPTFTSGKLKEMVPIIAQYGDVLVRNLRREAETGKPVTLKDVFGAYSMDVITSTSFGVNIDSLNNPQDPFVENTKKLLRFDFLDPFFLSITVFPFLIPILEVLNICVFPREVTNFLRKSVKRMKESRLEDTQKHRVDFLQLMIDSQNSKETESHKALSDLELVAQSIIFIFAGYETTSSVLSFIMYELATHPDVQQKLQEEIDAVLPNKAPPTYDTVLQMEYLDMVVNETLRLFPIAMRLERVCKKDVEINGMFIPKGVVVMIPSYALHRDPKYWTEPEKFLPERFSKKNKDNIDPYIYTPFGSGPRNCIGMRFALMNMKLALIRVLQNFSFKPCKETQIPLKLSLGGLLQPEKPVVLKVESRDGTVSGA

The assay has as its target Cytochrome P450 3A4 (Homo sapiens) (UniProt P08684). As to the kind of experiment: Cytochrome panel assay with activity outcomes. The following applies: recombinant CYP, pro-luciferin dealkylation, luminescence, p450-cyp3a4; series mostly up to 57.1 µM; activity, negative = inhibition: at the top concentration.
On to `c1ccc(C2CC2)c(OCC2=NCCN2)c1`, for which the activity, negative = inhibition result is “inactive”.

Regarding `C[C@H]1CC[C@]2(OC1)O[C@@H]1C[C@@H]3[C@@H]4CC[C@H]5C[C@@H](O)CC[C@]5(C)[C@@H]4CC(=O)[C@@]3(C)[C@H]1[C@@H]2C`, the activity, negative = inhibition is -5.6% [at 25.6 µM] (inactive).

As to `O=c1[nH]oc2c1CCNC2`, the activity, negative = inhibition result is “inactive”.

What is called AC50 is the concentration giving half of the maximal activity seen. As to `COc1cc2c(cc1OC)[C@@H]1C(=O)c3ccc4c(c3O[C@@H]1CO2)C=CC(C)(C)O4`, the AC50 was 15.8 µM (active).

As to `c1ccc2c(c1)Sc1ccccc1N2C[C@H]1CN2CCC1CC2`, the “activity, negative = inhibition” value was -6.51% [at 11.4 µM] (inactive).

As for `C=Cn1ccnc1P(=S)(c1nccn1C=C)C1CCCCC1`, the AC50 was 1.26 µM (active).

`CC[N@+]1(C)CCC[C@@H](OC(=O)C(O)(c2ccccc2)c2ccccc2)C1`: the activity, negative = inhibition is -15% [at 25.6 µM] (inactive).

Regarding `CCNC(=O)O/N=C(\C)c1sc(-c2ccccc2)nc1C`, the “activity, negative = inhibition” value was -25.9% (inactive).

Consider `CC(C)[C@@H]1CN[C@H](C(=O)O)[C@@H]1CC(=O)O`, for which the “activity, negative = inhibition” value was -9.31% (inactive).

Consider `C[C@@]12CC[C@H]3[C@H](CC=C4C[C@@H](O)CC[C@@]43C)[C@@H]1CC[C@@H]2N(CCO)CCO`, for which the “activity, negative = inhibition” value is 12.7% [at 11.4 µM] (inactive).

On to `c1ccc2cc(CC3=NCCN3)ccc2c1`, for which the “activity, negative = inhibition” value was 2.4% (inactive).

Turning to `O=C(Oc1ccc([N+](=O)[O-])cc1)N1CCC(N2CCCCC2)CC1`, the “activity, negative = inhibition” value was -28.2% (inactive).

Turning to `Cc1nc2sccc2c(=O)n1-c1ccccc1Cl`, the activity, negative = inhibition is 4.91% [at 2.29 µM] (inactive).

In the case of `C[C@H]1CC[C@@]2(NC1)O[C@@H]1C[C@H]3[C@@H]4CC=C5C[C@@H](O)CC[C@]5(C)[C@@H]4CC[C@]3(C)[C@@H]1[C@@H]2C`, the activity, negative = inhibition was 5.49% [at 25.6 µM] (inactive).

Regarding `C[C@]12CC[C@@H]3C(=CCc4cc(O)ccc43)[C@@H]1CCC2=O`, the AC50 was 10 µM (active).

As for `CCCn1c(C)c(C(=O)c2cccc3ccccc23)c2ccccc21`, the “activity, negative = inhibition” value was -13.7% (inactive).

Regarding `O=C1NCN(c2ccccc2)C12CCN(CCCOc1ccc(F)cc1)CC2`, the “activity, negative = inhibition” value is 18.9% (inactive).

Regarding `O=C1OC(=O)[C@@H]2[C@@H]1[C@@H]1CC[C@H]2O1`, the “activity, negative = inhibition” value was 7.25% (inactive).

On to `O=C(Nc1cccc(F)c1)N1CC2(CCNCC2)C1`, for which the “activity, negative = inhibition” value was -2.67% (inactive).

As to `CCCc1nc2ccccc2c(=O)n1-c1ccc(OC)cc1`, the AC50 was 15.8 µM (active).

Take `COC(=O)N1CCC2(CCN(CC(C)C)CC2)CC1`: the activity, negative = inhibition entry is “inactive”.

Regarding `CC[C@@]1(O)C(=O)OCc2c1cc1n(c2=O)Cc2cc3ccccc3nc2-1`, the AC50 is 6.31 µM (active) and inactive.

For `O=c1[nH]c(=O)n(CCc2ccc(F)cc2)c(O)c1C=NCCCN1CCOCC1`, the concentration at half-maximal activity (AC50) was 11.2 µM (active).

For the molecule `Cc1cc[c]([Sb]2[O][C@H]([C@H](O)[C@H](O)C(=O)O)[C@@H](CO)[O]2)cc1`, the activity, negative = inhibition is 0.934% [at 11.4 µM] (inactive).

On to `O=[N+]([O-])c1cc(-c2ccc([As](=O)(O)O)cc2)ccc1[As](=O)(O)O`, for which the “activity, negative = inhibition” value is 9.09% [at 11.4 µM] (inactive).

On to `CN1CCc2cc(O)cc3c2[C@H]1Cc1ccc(O)c(O)c1-3`, for which the “activity, negative = inhibition” value is -24% (inactive).

Turning to `Clc1ccccc1-c1cncnc1NCCc1cnc[nH]1`, the AC50 was 0.501 µM (active).

Regarding `CCN1C[C@]2(C)CC[C@H](O)[C@@]34[C@@H]5CC6[C@@H](OC)C[C@@](O)([C@@H]5[C@@H]6O)[C@H](C[C@@H]23)[C@H]14`, the “activity, negative = inhibition” value is -7.01% [at 25.6 µM] (inactive).

As to `c1csc(CN2CC3(CCNCC3)C2)n1`, the “activity, negative = inhibition” value was -12.1% (inactive).

Consider `Cc1nc2ccccc2cc1C[N+]12CN3CN(CN(C3)C1)C2`, for which the activity, negative = inhibition is -6.46% [at 11.4 µM] (inactive).

Consider `COc1ccc2[nH]cc(C3=CCNCC3)c2c1`, for which the AC50 was 1.26 µM (active).

For `CCOC(=O)N(c1ccccc1)P1(=S)OCCO1`, the activity, negative = inhibition was -25.1% [at 11.4 µM] (inactive).

As for `COc1cc([C@@H](O)CN)ccc1O`, the “activity, negative = inhibition” value was -4.97% (inactive).

With `O=[N+]([O-])c1cc([As](=O)(O)O)ccc1O`, the “activity, negative = inhibition” value was -2.7% [at 25.6 µM] (inactive).

For the molecule `NC[C@@H](O)CSP(=O)(O)O`, the “activity, negative = inhibition” value is 2.73% [at 11.4 µM] (inactive).

Take `c1cc(CN2CCC3(CCNCC3)CC2)ccn1`: the “activity, negative = inhibition” value was -12.2% (inactive).

As to `CN1CCC2(CC1)CCN(C(=O)Oc1ccccc1)CC2`, the activity, negative = inhibition entry was “inactive”.

Take `Oc1ccc2c3c1O[C@H]1c4c(c5ccccc5n4Cc4ccccc4)C[C@]4(O)[C@H](C2)N(CC2CC2)CC[C@@]314`: the AC50 was 10 µM (active).

For `c1ccc(N2CC3(CCNCC3)C2)cc1`, the “activity, negative = inhibition” value is -19% (inactive).

Regarding `C[C@H](N)c1cccc(Cl)c1Cl`, the AC50 was 25.1 µM (active).

Take `COc1ccc2[nH]cc(CCN)c2c1`: the “activity, negative = inhibition” value is -6.61% (inactive).

As for `CSCC[C@@H](N)P(C)(=O)O`, the activity, negative = inhibition was -8.04% [at 11.4 µM] (inactive).

Regarding `COc1cc2c3cc1Oc1cc(ccc1O)C[C@@H]1c4c(cc(OC)c(O)c4Oc4cccc(c4)C[C@H]3N(C)CC2)CC[N+]1(C)C`, the activity, negative = inhibition result was “inactive”.

`CCCCc1nc2ccccc2c(=O)n1-c1ccc(Cl)cc1[N+](=O)[O-]`: the “activity, negative = inhibition” value is 15.8% (inactive).

As for `CN1CCc2cc3c(cc2[C@@H]1[C@@H]1OC(=O)c2c1ccc1c2OCO1)OCO3`, the AC50 is 0.794 µM (active).

For `C[N+]1(C)CCO[C@](O)(c2ccc(-c3ccc([C@]4(O)C[N+](C)(C)CCO4)cc3)cc2)C1`, the activity, negative = inhibition is 0.891% [at 25.6 µM] (inactive).

As to `c1cc(CN2CCCC3(CCNCC3)C2)ccn1`, the AC50 was 15.8 µM (active).
